In PubChem BioAssay AID1159524 (National Center for Advancing Translational Sciences (NCATS), 2015):
Among all 410,000 compounds or so, about 5,100 (1.2%) were called active. Where a call stands in place of a potency, no number is given. Inconclusive results (about 8%) are left out. The call rests on the fitted dose curve; tested in HEK293T cells. Only a selection was taken, and actives are over-represented in it overall.

Test: High Throughput Screening for Foot and Mouth Disease Virus Antivirals; further: read-out not given here; nearly all actives have a fitted effect of over 45% in size
Conditions: FMDV antiviral cell-based qHTS; series mostly up to 57.9 µM
Potency means the concentration at half of the fitted maximal effect.

Row | SMILES | Potency
1 | CCc1c(C)sc(NC(=O)C2c3ccccc3Oc3ccccc32)c1C(=O)OC(C)C | inactive
2 | CCc1noc(C)c1C(=O)NCCN1Cc2cc(OC)ccc2OC(CC)C1 (configuration not stated) | inactive
3 | O=C(Nc1cc(-c2nc3ccccc3o2)ccc1Cl)c1cc([N+](=O)[O-])ccc1N1CCOCC1 | inactive
4 | O=C1NC(CC(=O)N2CCC(n3c(C4CCC4)nc4cccnc43)CC2)c2ccccc21 (configuration not stated) | inactive
5 | Cn1nccc1C(=O)NCC1CCC2(CCN(Cc3c(O)ccc4ccccc34)CC2)O1 (configuration not stated) | inactive
6 | Cc1csc(OCC(=O)Nc2ccc(C)c(C)c2)n1 | inactive
7 | COCCn1c(CN2CCC(Cc3ccccc3)CC2)nc2c1c(=O)n(C)c(=O)n2C | 15.8 µM (active)
8 | CC(C)NC(=O)N1CCCC2(CCN(C(=O)c3cccn3C)CC2)C1 | inactive
9 | Cc1cccc(NC(=O)CSc2nc3c([nH]c4ccccc43)c(=O)n2-c2cc(C)cc(C)c2)c1 | inactive
10 | Cc1ccccc1-c1nc(N(C)Cc2ccco2)c2ccccc2n1 | inactive
11 | Cc1c(O)cc(O)c2c(=O)c(-c3ccc(O)cc3)coc12 | inactive
12 | CCNc1ncc2nc(CCc3ccccc3)c(=O)n(-c3ccc(OC)cc3)c2n1 | inactive
13 | O=C(Nc1cccc(F)c1)N1CCC2(CC1)CCN(S(=O)(=O)c1ccccc1)CC2 | inactive
14 | COC(=O)c1cnc(N2CCN(c3ccccc3OC)CC2)c2ccccc12 | inactive
15 | Cn1c(-c2sccc2OCc2cccc(C(F)(F)F)c2)n[nH]c1=S | inactive
16 | c1cnc(NC2C3CC4CC(C3)CC2C4)nc1 (configuration not stated) | inactive
17 | Cc1cc(-c2n[nH]c(=S)n2/N=C/C(Br)=C/c2ccccc2)n[nH]1 | 35.5 µM (active)
18 | CN1[C@@H]2CC[C@H]1CC(OC(=O)c1cc(Cl)cc(Cl)c1)C2 (some centres not stated) | inactive
19 | Cc1ccc2c(C)nc(N3CCCC(C(=O)NC(C)(C)CO)C3)nc2c1 (configuration not stated) | inactive
20 | CN1C(=O)c2ccc(NC(=O)c3c(F)c(F)c(F)c(F)c3F)cc2C1=O | inactive
21 | CCOc1ccccc1C(=O)NCC(c1ccc(N(C)C)cc1)N1CCCC1 (configuration not stated) | inactive
22 | COc1ccc(CNC(=O)c2cc3cccc(OC)c3oc2=O)cc1 | inactive
23 | Cc1c(-c2cccc(NC(=O)C(C)(C)C)c2)nc2ncccn12 | inactive
24 | O=C1CCN(Cc2ccc(-c3ccccc3)cc2)CCN1Cc1ccccn1 | inactive
25 | COCCn1c(SCC(=O)c2cc(C)ccc2C)nc2cc(C(=O)NC3CCCC3)ccc2c1=O | inactive
26 | Cc1ccc(C)c(OCCC(=O)Nc2cccc(S(=O)(=O)N3CCCC3)c2)c1 | inactive

Row | SMILES | Potency
27 | CCOC(=O)CNc1nc2ccccc2n2c(C)nnc12 | inactive
28 | CC1CN/C(=C\C(=O)c2ccc(Br)cc2)C(=O)N1 (configuration not stated) | 12.6 µM (active)
29 | CCOC(=O)C1=C(c2ccccc2)Nc2ncnn2C1c1ccc(Cl)cc1 (configuration not stated) | inactive
30 | CC(C)(C)c1ccc(OC(=O)N2CCCCC2)cc1 | inactive
31 | O=C(CCc1ccccc1F)N1CCN(c2ccccc2)CC1 | inactive
32 | CC(=O)N1CCC2(CCCN(Cc3ccc(C#N)cc3)C2)CC1 | inactive
33 | O=c1c(-c2cccs2)nc2cnc(Oc3ccccc3)nc2n1-c1ccccc1 | inactive
34 | CC(=O)c1ccc(F)c(-c2cc(C)cc3c2OC(CNC(=O)Cc2c[nH]c4ccccc24)C3)c1 (configuration not stated) | inactive
35 | COC(=O)c1ccccc1NC(=O)c1ccc2c(=O)n3c(nc2c1)CCCCC3 | inactive
36 | Cc1ccc(CNC(=O)c2c(O)nc3c(C)cccn3c2=O)cc1 | inactive
37 | Cc1ccc2oc(=O)c3cnn(CC(=O)N4CCN(c5cccc(Cl)c5)CC4)c3c2c1 | inactive
38 | Cc1cc(-c2ccnc(-n3ncc(C(=O)NCCc4ccncc4)c3C)n2)c(C)s1 | inactive
39 | COCC1CCCN(Cc2ccc3c(c2)CN(C(=O)c2ccnn2C)CCO3)C1 (configuration not stated) | inactive
40 | Cc1nnc(SCc2cc(=O)c3cc(F)ccc3[nH]2)n1C | inactive
41 | CCOCCn1ccc2c(OCC(=O)NCc3ccc(C)cc3)cccc2c1=O | inactive
42 | COc1ccc(C(=O)Nc2nc(-c3ccc(S(=O)(=O)N4CCOCC4)cc3)cs2)cc1 | 7.94 µM (active)
43 | O=C(CSc1oc(-c2ccc(F)cc2)nc1S(=O)(=O)c1ccc(Br)cc1)NC1CCCCC1 | inactive
44 | O=C(O)CCn1c(O)c(C=C2N=c3ccccc3=N2)sc1=S | 10 µM (active)
45 | Cc1ccccc1OCC(=O)NNC(=O)c1cc(S(=O)(=O)N(C)C)ccc1N1CCCC1 | inactive
46 | COc1ccc(N2CCN(C3=NS(=O)(=O)C(c4cccc(Br)c4)=C3C)CC2)cc1 | inactive
47 | Cc1ccc(C)c(N2CCN(C(=O)CCc3c(C)nc4c(c3C)c(=O)n(C)c(=O)n4C)CC2)c1 | inactive
48 | O=c1c(-c2ccc(F)c(F)c2)nc2cncnc2n1-c1ccccc1 | inactive
49 | O=C1/C(=C\c2ccc([N+](=O)[O-])cc2)CS(=O)(=O)C/C1=C/c1ccc([N+](=O)[O-])cc1 | 2.24 µM (active)
50 | CC1OC(OCC2OC(Oc3c(-c4ccc(O)c(O)c4)oc4cc(O)cc(O)c4c3=O)C(O)C(O)C2O)[C@@H](O)C(O)C1O (some centres not stated) | inactive
51 | CCCCCc1c(Cc2ccccc2)ncn1CCc1ccccc1OC | 35.5 µM (active)
52 | C=CCOc1ccc(/C=C2\SC(=S)N(CCC(=O)O)C2=O)cc1 | 1 µM (active)

Row | SMILES | Potency
53 | COc1ccc(CNC(=O)CC2Oc3ccc(C)cc3NC2=O)cc1 (configuration not stated) | inactive
54 | COc1ccc(-c2csc3ncnc(Oc4ccc5c(C)cc(=O)oc5c4)c23)cc1 | inactive
55 | O=C(c1ccco1)N1CCC[C@@]2(CCN(Cc3nccs3)C2)C1 | inactive
56 | Cc1cc(C(=O)COC(=O)c2cccs2)c(C)n1-c1c(C)n(C)n(-c2ccccc2)c1=O | inactive
57 | COc1ccccc1-c1nc(NCc2cccs2)c2ccccc2n1 | inactive
58 | CC(C)(C)c1ccc(Oc2ccc(N)cc2)cc1 | 2.51 µM (active)
59 | CCOc1cc(/C=C(/C#N)c2ccc(Cl)cc2)cc(Cl)c1OCC(=O)O | 8.91 µM (active)
60 | COc1cccc(Cn2c(=O)c(-c3ccccc3)nc3cnc(OC)nc32)c1 | inactive
61 | COc1cc(/C=C/C2=CC(C)(C)NC(=S)N2)cc(OC)c1OC | inactive
62 | Cc1nc2cnc(N3CCN(C)CC3)nc2n(C[C@H]2CCCO2)c1=O | inactive
63 | CC(=O)c1ccc(NC(=O)CSc2nc(-c3ccccc3F)nc3c2c(=O)n(C)c(=O)n3C)cc1 | inactive
64 | COc1ccc(NC(C)=O)cc1NC(=O)CN1CCN(c2ccc(F)cc2)CC1 | inactive
65 | CCCCOc1ccc(C(=O)Nc2cccc(-c3nc4ccccc4o3)c2C)cc1 | inactive
66 | CCOc1ccc(NC(=O)C(C)N2C(=O)c3ccccc3C2=O)cc1 (configuration not stated) | inactive
67 | CC(=O)Nc1ccc(S(=O)(=O)N2CCN(c3ccccc3)CC2)cc1 | inactive
68 | CCCCNC(=O)CN1C(=O)NC(Cc2ccccc2)(Cc2ccccc2)C1=O | inactive
69 | COc1ccccc1N1CCN(c2ncnc3sc(C)c(-c4ccccc4)c23)CC1 | 20 µM (active)
70 | COc1ccc(Cc2nc3ccc(C(=O)NCc4ccccc4C)cc3o2)cc1 | inactive
71 | COc1cc(C(=O)N2CCC(c3ccncc3)CC2)cc(OC)c1OC | inactive
72 | CC(=O)c1c(C)[nH]c(C(=O)COC(=O)c2cccc(S(=O)(=O)N(C)c3ccccc3)c2)c1C | 11.2 µM (active)
73 | CCc1ccc(OCC(=O)N2CCN(CC(=O)Nc3ccccc3Cl)CC2)cc1 | inactive
74 | COc1ccccc1Cc1nc2ccccc2nc1SCC(=O)N1CCCc2ccccc21 | inactive
75 | COc1ccccc1CNc1ncnc2ccc(-c3ccc4c(c3)OCO4)cc12 | inactive
76 | CC(C)[C@H](CO)Nc1nc(Nc2cc(N)cc(Cl)c2)c2ncn(C(C)C)c2n1 | inactive
77 | O=C(CC(O)(C(F)(F)F)C(F)(F)F)Nc1ccc(Cl)c(Cl)c1 | 8.91 µM (active)
78 | COc1ccc(C2=Nn3c(nnc3-c3ccccc3OC)SC2)cc1OC1CCCC1 | 14.1 µM (active)

Row | SMILES | Potency
79 | CCc1cccc(C)c1Nc1c(-c2ccc(N(C)C)cc2)nc2ncccn12 | inactive
80 | COc1ccc(OC)c(NC(=O)c2ccc3c(c2)C(=O)N(c2ccc(OC(C)=O)cc2)C3=O)c1 | inactive
81 | Cc1ccc(C)c(N2CCN(C(=O)Cn3nc(C)c4sc5ccccc5c4c3=O)CC2)c1 | inactive
82 | COc1ccc(CCNC(=O)c2c3c(nc4ccccc24)C(=O)N(C2CCCCC2)C3)cc1OC | inactive
83 | COc1cccc(N(CC(=O)NC2CCCC2)C(=O)CCCC(=O)Nc2ccccn2)c1 | inactive
84 | CC1Oc2ccccc2N(Cc2cccnc2)C1=O (configuration not stated) | inactive
85 | O=C(O)C1CCCN1S(=O)(=O)c1ccc(Br)cc1 (configuration not stated) | inactive
86 | COc1cccc(-n2c(=O)c3c(C)c(C(=O)N(C)C)sc3n(Cc3cccc(C)c3)c2=O)c1 | inactive
87 | Cn1cccc1C(=O)N1CCC[C@@]2(CCN(Cc3nccs3)C2)C1 | inactive
88 | O=C(Nc1cccc(NC(=O)N2CCN(c3ccccc3)CC2)c1)N1CCN(c2ccccc2)CC1 | 25.1 µM (active)
89 | Cc1ccc(-c2nc(S(=O)(=O)c3ccc(C)cc3)c(N3CCCCCC3)o2)cc1 | inactive
90 | O=C(c1ccncc1)N1CCC2(CCN(Cc3cc(C(F)(F)F)cc(C(F)(F)F)c3)CC2)CC1 | inactive
91 | CCn1cc(CN2CCC(C(=O)Nc3cccc(-c4cccc(Cl)c4)c3)CC2)cn1 | inactive
92 | CCC1CN(CCNC(=O)c2cccnc2C)Cc2cc(OC)ccc2O1 (configuration not stated) | inactive
93 | CCOc1ccc(/C=C(\C#N)c2nc3ccccc3c(=O)[nH]2)cc1OC | inactive
94 | Cc1ccc(Nc2c3c(nc4ccccc24)CCC3)cc1 | 17.8 µM (active)
95 | COc1ccc(CCCOC(Cn2ccnc2)c2ccc(OC)cc2)cc1 (configuration not stated) | inactive
96 | C/C(=N\NC(=O)c1ccccc1F)c1ccccn1 | 12.6 µM (active)
97 | O=C(OCC(=O)N1CCN(C(=O)c2ccco2)CC1)c1ccc(Cl)c(Cl)c1 | inactive
98 | Cc1c(C(=O)Nc2cccc(Cl)c2)oc2ccc(S(=O)(=O)N3CCOCC3)cc12 | inactive
99 | CCOC(=O)[C@]12Cc3ccccc3[C@H]1N(C1CCCCC1)C(=O)c1cc(OC)ccc12 | 10 µM (active)
100 | CCOc1ccc(NC(=O)c2cn(C3CCCCC3)c(=O)c3c2c2ccccc2n3C)cc1 | inactive
101 | CCC(=O)Nc1ccccc1-c1nc2ccccc2n(CC(=O)Nc2ccc(C)c(C)c2)c1=O | inactive
102 | COc1cc2c(cc1O)C(SC)=NC(C)(C)C2 | 20 µM (active)
